Source: PubChem BioAssay AID694 (Emory University Molecular Libraries Screening Center, 2007)
Among all 1,300 compounds or so, about 25 (2%) were called active. This is one part of a sample in which actives are shown more often than they occur. How the calls were made is not given here.

Biological target: Estrogen receptor (Homo sapiens) (UniProt P03372)
Assay: ERα coactivator peptide binding inhibitors, primary screen, biochemical, LOPAC library, TR-FRET (AID 694);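 further: receptor was agonist-bound with estradiol present during the assay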
Conditions: TR-FRET ERalpha-coactivator peptide binding, stronger effect = higher value

Chain of Estrogen receptor (Homo sapiens) (P03372 whole entry, looked up): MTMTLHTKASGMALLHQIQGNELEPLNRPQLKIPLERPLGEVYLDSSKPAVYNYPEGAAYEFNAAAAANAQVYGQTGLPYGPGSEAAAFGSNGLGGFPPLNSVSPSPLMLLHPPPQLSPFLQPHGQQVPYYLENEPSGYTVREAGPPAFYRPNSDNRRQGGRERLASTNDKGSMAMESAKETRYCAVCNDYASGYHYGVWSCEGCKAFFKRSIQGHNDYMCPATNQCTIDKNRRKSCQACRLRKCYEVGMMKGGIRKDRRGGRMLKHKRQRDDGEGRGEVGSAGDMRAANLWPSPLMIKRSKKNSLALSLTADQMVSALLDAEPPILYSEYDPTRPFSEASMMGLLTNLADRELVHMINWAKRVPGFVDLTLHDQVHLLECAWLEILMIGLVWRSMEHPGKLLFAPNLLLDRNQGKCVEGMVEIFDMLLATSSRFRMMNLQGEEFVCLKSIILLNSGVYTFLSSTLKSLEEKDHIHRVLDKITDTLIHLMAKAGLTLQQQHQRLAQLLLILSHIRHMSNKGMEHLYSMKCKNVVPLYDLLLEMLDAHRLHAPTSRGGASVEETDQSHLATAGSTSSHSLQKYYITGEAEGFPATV

Compound | inhibition (at 45 µM) | inhibition (inhibition, at 15 µM) [%]
Nn1nnc2ccccc21 | -3.33% (inactive) | -2.11
CC(C)COCC(CN(Cc1ccccc1)c1ccccc1)N1CCCC1 (configuration not stated) | -5.09% (inactive) | 4.06
NCCCS(=O)(=O)O | -5.28% (inactive) | -0.89
NC(N)=NCCCCN=C(N)N | -1.43% (inactive) | 22.8
C[N+](C)(C)CCOC(=O)CCC(=O)OCC[N+](C)(C)C | -6.43% (inactive) | 0.18
CCCCCCC/C=C\CCCCCCCCC(=O)O | 63.2% (inactive) | 46.6
CC(C)C[C@H](NC(=O)[C@H](O)[C@H](N)Cc1ccccc1)C(=O)O | -1.92% (inactive) | -0.07
COc1cc2c(cc1O)CC[C@@H]1[C@@H]2CC[C@]2(C)[C@@H](O)CC[C@@H]12 | 1.97% (inactive) | 3.36
C/C(=C\c1ccc(C(=O)O)cc1)c1ccc2c(c1)C(C)(C)CCC2(C)C | 40.9% (inactive) | 34.2
Nc1c(S(=O)(=O)O)cc(Nc2ccc(Nc3nc(Cl)nc(Nc4ccc(S(=O)(=O)O)cc4)n3)c(S(=O)(=O)O)c2)c2c1C(=O)c1ccccc1C2=O | 75.2% [fluorescence artefact?] (active) | 58.5
C/C=C1\C(=O)CC2C3CCC4=CC(=O)CC[C@]4(C)C3CC[C@]12C (some centres not stated) | -2.62% (inactive) | -5.45
CC(C)[C@@H]1NC(=O)[C@H](CCCCN)NC(=O)[C@@H](Cc2c[nH]c3ccccc23)NC(=O)[C@H](Cc2ccc(O)cc2)NC(=O)[C@H](C)N(C)C(=O)[C@H](Cc2ccccc2)NC1=O | 5.89% (inactive) | -1.62
N#CC(Cc1ccc(O)c(O)c1)C(=O)N1CCc2ccccc21 (configuration not stated) | 4.21% (inactive) | -5.26
NC(=O)c1cccc(N)c1 | -6.67% (inactive) | 0.5
CC1(C)CCC2=C(O1)c1ccccc1C(=O)C2=O | 0.18% (inactive) | -0.19
COc1ccc2c(c1)c(CC(=O)N1CCOCC1)c(C)n2C(=O)c1ccc(Cl)cc1 | 2.58% (inactive) | 0.53
CCSC(=N)N | -21.8% (inactive) | 0.66
CC1=C(CC(=O)O)c2cc(F)ccc2/C1=C\c1ccc(S(C)(=O)=O)cc1 | 2.44% (inactive) | 2.34
O=C(O)CCC(NC(=O)c1ccccc1C(=O)O)C(=O)O (configuration not stated) | -0.22% (inactive) | 0.4
Cc1nc(N=Nc2ccc(C(=O)O)cc2)c(COP(=O)(O)O)c(C=O)c1O | 6.52% (inactive) | -0.22
CC(C)C[C@H](N)CSSC[C@@H](N)CC(C)C | 0.5% (inactive) | -0.82

Compound | inhibition (at 45 µM) | inhibition (inhibition, at 15 µM) [%]
O=c1cc(O)cc(/C=C/c2ccc(O)c(O)c2)o1 | 5.73% (inactive) | 4.2
Nc1nc(OCc2ccccc2)c2[nH]cnc2n1 | -3.48% (inactive) | -5.45
Oc1cc2c(c(Cl)c1O)CCNCC2c1ccccc1 (configuration not stated) | -1.88% (inactive) | 4.73
CSC(N)=NCCC[C@H](N)C(=O)O | 0.58% (inactive) | -0.49
C[n+]1cc2c3c(ccc2c2ccc4cc5c(cc4c21)OCO5)OCO3 | 7.36% (inactive) | 3.96
CN(C)CCCN1c2ccccc2Sc2ccc(C(F)(F)F)cc21 | 1.43% (inactive) | 1.81
OC[C@H]1O[C@@H](n2cnc3c(N[C@H]4CC5CCC4C5)ncnc32)[C@H](O)[C@@H]1O (some centres not stated) | -7.11% (inactive) | -3.27
Nc1nc2c(ncn2COC(CO)CO)c(=O)[nH]1 | -3.37% (inactive) | -1.7
COc1ccccc1N1CCN(CCN(C(=O)c2ccc(F)cc2)c2ccccn2)CC1 | -4.33% (inactive) | 1.39
CC(C)(Sc1ccc(CCN(CCCCC2CCCCC2)C(=O)NC2CCCCC2)cc1)C(=O)O | 43.1% (inactive) | 8.46
CN[C@H]1CC[C@@H](c2ccc(Cl)c(Cl)c2)c2ccccc21 | 4.49% (inactive) | 4.91
CCCCCCCCCCCCCCCC(=O)OC(CC(=O)O)C[N+](C)(C)C (configuration not stated) | 12.7% (inactive) | 4.2
O=Nc1ccc2oc(=O)ccc2c1 | 0.4% (inactive) | 0.59
Nc1nc(N)c2nc(CNc3ccc(C(=O)NC(CCC(=O)O)C(=O)O)cc3)cnc2n1 (configuration not stated) | 1.53% (inactive) | -2.57
CSc1nc(N)c2ncn([C@@H]3O[C@H](COP(=O)(O)OP(=O)(O)OP(=O)(O)O)[C@H](O)C3O)c2n1 (some centres not stated) | -1.74% (inactive) | -5.35
OC(CN1CCN(c2cccc(Cl)c2)CC1)C(c1ccccc1)c1ccccc1 (configuration not stated) | 3.01% (inactive) | 4.55
O=[N+]([O-])c1ccc(-c2nc(-c3ccc(F)cc3)c(-c3ccncc3)[nH]2)cc1 | -3.67% (inactive) | -0.79
COc1ccccc1N1CCN(CCN(C(=O)c2ccc(I)cc2)c2ccccn2)CC1 | 10.1% (inactive) | 2.05
CN(CCOc1ccc(C[C@H](Nc2ccccc2C(=O)c2ccccc2)C(=O)O)cc1)c1ccccn1 | 2.05% (inactive) | 2.17
O=C(O)C1=CC(=C(c2ccc(O)c(C(=O)O)c2)c2ccc(O)c(C(=O)O)c2)C=CC1=O | 88.6% [fluorescence artefact?] (active) | 76
